This is an account of results in PubChem BioAssay (NCI).

Several values for one entry are separate records, joined by “and”; a condition that tells them apart may be missing. Equal values may be shown once. Compounds without any hit were thinned out: in the full panel of roughly 83,000, 20% have a hit.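 Interpretation: 100, growth as untreated; towards 0, rising growth inhibition; 0, no net growth; 0 to -100, cell death. Compounds scoring below 10 were considered active.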 Activity calls are given as the source filed them.

The test concerns MDA-MB-468 breast. The experiment in a line: NCI-60 one-dose screen, 48 h (100 = growth as untreated, 0 = no growth, -100 = all killed). As to conditions: 10 µM unless noted.
For the molecule `Cc1ccccc1N1C(c2ccccc2)=NNC12C=CC(=O)C=C2Cl` (stereo not given), the growth was 109% (inactive).

On to `O=C(O)c1cn(C2CC2)c2cc(N3CCN(Cc4ccc5ccccc5c4O)CC3)c(F)cc2c1=O`, for which the growth is 39.2% (inactive).

`O=C(Cc1ccccc1Nc1c(Cl)cccc1Cl)NN1C(=O)/C(=C/c2ccc(Br)cc2)SC1=S`: the growth is 97% (inactive).

Turning to `Nc1nc(N)c2cc(S(=O)(=O)c3ccccc3)ccc2n1`, the growth is 49.9% (inactive) and 57.7% (inactive).

For the molecule `Cc1cc(NCc2cc(Nc3ccnc4cc(Cl)ccc34)ccc2F)nc(N2CCN(c3ccccc3)CC2)n1`, the growth is 30.2% (inactive).

Regarding `Cc1cc(Cl)c2c(N(C)C)cccc2n1`, the growth is 77.4% (inactive).

Turning to `CC(=O)NC1=C(C#N)C(c2ccccc2Cl)c2c(ccc3ccccc23)O1` (stereo not given), the growth was 14% (inactive).

With `COc1cc(Nc2nc3ccccc3nc2NS(=O)(=O)c2ccc(NC(=O)c3ccc(C)c(OC)c3)cc2)cc(OC)c1`, the growth was 72.6% (inactive) and -30.3% (active).

Turning to `Cc1cc(NC(=O)NC(=O)c2ccccc2N(C)C)ccc1Oc1ncc(Br)cn1`, the growth is -2.54% (active).

For `CC(C)C(C)(C)C(=O)C(C)(C)C(C)(C)C`, the growth is 90.1% (inactive).

Consider `Cc1cc(C)c2c(Nc3ncnc4c3sc3nc(C)cc(C)c34)n[nH]c2n1`, for which the growth is 92.2% (inactive).

As to `COc1cc(/C(Cl)=C/C=C/C(=O)c2c(C)[n+]([O-])c3ccc(Cl)cc3[n+]2[O-])cc(OC)c1OC`, the growth was -11.2% (active).

Take `O=C(Nc1ccccc1)c1ccco1`: the growth was 103% (inactive).

On to `C#CCO[C@H]1CC[C@H](OCC#C)[C@@H]2[C@H]1[C@H]1C[C@@H]3[C@@]4(C)CCC[C@@](C)(C(=O)OC)[C@@H]4CC[C@@]23C=C1C(C)C`, for which the growth was 91.3% (inactive).

Regarding `O=S1(=O)N(Cc2ccccc2)[C@@H](Cc2ccccc2)C2O[C@H]2[C@H](Cc2ccccc2)N1Cc1ccccc1` (stereo not given in full), the growth is 6.52% (active).

As for `C/C(=N/O)c1ccc(NC(=O)Cn2nc(-c3ccc(Cl)cc3)nc2N)cc1`, the growth is 100% (inactive).

Consider `NC(=O)C12C(=O)NC(=O)C1(C(=O)O)C21CCCC1` (stereo not given), for which the growth was 112% (inactive).

On to `C/C(=N\NC(=O)c1ccncc1)c1ccccc1O`, for which the growth is 13.1% (inactive) and 22.6% (inactive).

Regarding `CC(C)C1=C[C@@]23CC[C@H]4[C@](C)(COCCC#N)CCC[C@]4(C)[C@H]2C[C@@H]1[C@@H]1[C@H]3[C@@H](OCCC#N)CC[C@@H]1OCCC#N`, the growth was -4.51% (active).

On to `COc1ccc2c(c1)C/C(=C\c1cc(-c3ccc4c(c3)OCO4)n[nH]1)C2=O`, for which the growth is 37.8% (inactive).

Consider `COc1ccc(CNc2nc3ccccc3c3c(=O)c4ccccc4sc23)cc1OC`, for which the growth is 57.4% (inactive).

In the case of `CC(=O)Nc1cc(C)ccc1C`, the growth was 76% (inactive).

For `CC(C)c1ccc(/C=N/Nc2nc3ccccc3s2)cc1`, the growth was 110% (inactive).

As for `CCCCCCCCCCC(CN(CC)CC)C(O)c1ccccc1` (stereo not given), the growth is -61.2% (active).

In the case of `COc1cc(OC)cc(C(=O)Nc2cccc(C#Cc3cccc4[nH]nc(N)c34)c2)c1`, the growth was 31.8% (inactive).

Consider `O=C(/C=C\c1ccccc1Cl)c1ccccc1`, for which the growth was 87.5% (inactive).

As for `c1ccc(-c2nc(N3CCOCC3)c3c4c(sc3n2)CCCCC4)nc1`, the growth is 65.7% (inactive).

Take `COc1ccc(C2[C@@H](c3ccccc3)C(=O)N2c2cc(OC)c(OC)c(OC)c2)cc1F` (stereo not given in full): the growth was -4.41% (active).

As to `N#Cc1ccc(O)c(C2=NCC(c3cccc(Oc4ccccc4)c3)O2)c1` (stereo not given), the growth was 27% (inactive).

Regarding `CCCCCCN=C(N)CCCCCCCCCCC(N)=NCCCCCC`, the growth was -8.12% (active).

Regarding `O=C(O)c1occ(Cl)c1Cl`, the growth is 107% (inactive).

Take `Oc1ccc(CCC2CCCC(CCc3ccc(OCCF)cc3)N2)cc1` (stereo not given): the growth is 110% (inactive).

As for `Cc1cc(C)cc(OCC(=O)O)c1`, the growth was 131% (inactive).

As to `CCCCc1nc2c(N)nc3ccccc3c2n1Cc1cccc(CN)c1`, the growth was 27.3% (inactive).

On to `C[C@@H]1C(=O)N(C[C@H](Cc2ccccc2)NC(=O)OCc2ccccc2)[C@]1(Cc1ccccc1)C(=O)OCc1ccccc1`, for which the growth was 24.6% (inactive).

Consider `O=C1NC(=S)S/C1=C\c1cc(Br)ccc1O`, for which the growth was 112% (inactive).

Consider `Nc1c(O)c(S(=O)(=O)O)c(O)c2c1C(=O)c1ccccc1C2=O`, for which the growth is 1.06% (active).

Consider `CCOC(=O)Nc1nn[nH]n1`, for which the growth is 101% (inactive).

On to `CCCCC(CC)COC(=O)C[N+](C)(C)CCOC(c1ccccc1)c1ccccc1` (stereo not given), for which the growth is -39% (active).

Take `CC(C)(C)c1ccc(OC(=O)Nc2ccccc2)cc1`: the growth is 112% (inactive).
